According to PubChem BioAssay (NCI):
Compounds without any hit were thinned out: in the full panel of roughly 83,000, 20% have a hit.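 Interpretation: 100, growth as untreated; towards 0, rising growth inhibition; 0, no net growth; 0 to -100, cell death. Compounds scoring below 10 were considered active.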 Calls of active or inactive are those of the source.

How the values were obtained:
Experiment in all cases: NCI-60 one-dose screen, 48 h (100 = growth as untreated, 0 = no growth, -100 = all killed)
Conditions in all cases: 10 µM unless noted
[1] = tested on: T-47D breast
[2] = tested on: BT-549 breast
[3] = tested on: MDA-MB-435 melanoma
[4] = tested on: SW-620 colon
[5] = tested on: MCF7 breast
[6] = tested on: HCT-116 colon
[7] = tested on: HCC-2998 colon
[8] = tested on: KM12 colon

Measured: growth

COC(=O)c1ccc2oc(NC(=O)c3ccc(Nc4ccc([N+](=O)[O-])cc4C)c([N+](=O)[O-])c3)nc2c1
inactive: [1] 96% | [2] 110% | [3] 100% | [4] 103% | [5] 97.6% | [6] 106% | [7] 101% | [8] 103%

NC(=O)c1cc(I)ccc1NC(=O)/C=C/c1ccccc1Cl
inactive: [1] 26.6% | [2] 70.1% | [4] 26.9% | [6] 14.5% | [7] 23.4% | [8] 10.6%
active: [3] -31.8% | [5] 7.38%

FC(F)(F)c1ccc(-c2cn3nc(-c4c[nH]c5ccc(Br)cc45)sc3n2)cc1
inactive: [1] 67.6% | [2] 105% | [3] 100% | [4] 97.3% | [5] 74.9% | [6] 93.1% | [7] 95.6% | [8] 87.3%

CC(=O)O[C@H]1CC[C@]2(C)[C@H]3CC=C4[C@@H]5CC(C)(C)CC[C@]5(C(=O)NCCNCCN)CC[C@@]4(C)[C@]3(C)CC[C@H]2C1(C)C
inactive: [2] 92.8% | [8] 19.7%
active: [1] -46.5% | [3] -55.5% | [4] -84.6% | [5] -90.7% | [6] -91.2% | [7] -92.1%

CCOc1cc2ncc(C#N)c(Nc3ccc(OCc4cccc(F)c4)c(Cl)c3)c2cc1NC(=O)CCCCC1CCSS1 (stereo not drawn)
inactive: [1] 64.4% | [2] 98.5% | [3] 99% | [4] 99.4% | [5] 58.8% | [6] 75.6% | [7] 105% | [8] 82.8%

Cc1ccc(OC(=O)c2ccc(Cl)cc2)cc1
inactive: [1] 103% | [2] 100% | [3] 99.1% | [4] 87.3% | [5] 102% | [6] 57.9% | [7] 95.3% | [8] 104%

COc1ccc2cc(-c3nn(-c4ccc(C(=O)O)cc4)cc3CO)ccc2c1
inactive: [1] 98.5% | [2] 93.5% | [3] 98.6% | [4] 107% | [5] 91% | [6] 91% | [7] 100% | [8] 101%

CCOC(=O)c1c(CN2CCN(C)CC2)nc2ccc(Cl)cc2c1-c1ccccc1
inactive: [1] 74.3% | [2] 58.5% | [3] 53.5% | [4] 94.8% | [5] 47.6% | [6] 63.7% | [8] 76.2%
active: [7] -0.061%

Cc1ccc2c(C(C[N+](=O)[O-])c3ccccc3)c(-c3ccccc3)[nH]c2c1 (stereo not drawn)
active: [3] -31% [9.5 µM]
inactive: [1] 16.5% [9.5 µM] | [2] 47.5% [9.5 µM] | [4] 13.7% [9.5 µM] | [5] 15% [9.5 µM] | [6] 24.4% [9.5 µM] | [7] 54.9% [9.5 µM] | [8] 18.4% [9.5 µM]

C=CC(COC(c1ccccc1)(c1ccccc1)c1ccccc1)N(CC)CC (stereo not drawn)
inactive: [1] 54.8% | [2] 81.5% | [3] 61.2% | [4] 51.3% | [5] 33.4% | [6] 35.9% | [7] 63% | [8] 54.6%

Cc1[nH]c(-c2cc(N)ccc2Cl)c2c1C(=O)CCCC2
inactive: [1] 19.8% | [2] 49.8% | [3] 15.5% | [4] 64.6% | [5] 12.8% | [6] 29.4% | [7] 33.5% | [8] 32.6%

OC(c1cc2cc(Cl)c(Cl)cc2c2cc(C(F)(F)F)ccc12)C1CCCCN1 (stereo not drawn)
inactive: [2] 76.4%
active: [1] -78.6% | [3] -73.9% | [4] -74% | [5] -87.3% | [6] -87.3% | [7] -80.9% | [8] -91.1%

COc1cc2c(cc1-c1c(C)noc1C)ncc1nc(C3CCC(F)(F)CC3)n([C@H](C)COC(F)F)c12
inactive: [1] 46% | [2] 61.9% | [3] 36.8% | [4] 57.3% | [5] 18.7% | [6] 33% | [7] 46.4% | [8] 45.4%

COc1ccc(SC2c3cc(OC)c(OC)cc3Oc3nc(N)c(C#N)c(N)c32)cc1 (stereo not drawn)
active: [1] -41.9% | [2] -79.1% | [3] -84.4% | [4] -64.5% | [5] -58.9% | [6] -88.6% | [7] -84.3% | [8] -79%

CN1C(=O)C2(SCC(C(=O)NCc3ccccc3)N2C(=O)C2CCCCC2)c2ccccc21 (stereo not drawn)
inactive: [1] 101% | [2] 98.3% | [3] 81.2% | [4] 91.8% | [5] 94.8% | [6] 96.2% | [7] 109% | [8] 92.1%

C#CC(F)(F)[C@]1(O)CC[C@H]2[C@@H]3CCC4=CC(=O)CCC4=C3[C@@H](c3ccc(C(C)=O)cc3)C[C@@]21C
inactive: [1] 58.4% | [2] 106% | [3] 102% | [4] 81.1% | [5] 58% | [6] 94.9% | [7] 108% | [8] 29.8%

COc1ccc(Nc2c3c4c(cccc4[nH]c2=O)C(=O)c2ccccc2-3)cc1
active: [2] 6.53% | [3] -52.4% | [5] 0.568% | [6] 4.08% | [7] -5.28% | [8] -36.2%
inactive: [1] 75.6% | [4] 19%

CN1CCN(CCCOc2cccc3nc(Nc4ccc(Cl)c(F)c4)ccc23)CC1
active: [4] -34.1% | [5] -43.1% | [8] -34.7%
inactive: [1] 38.5% | [2] 80% | [3] 25.3% | [6] 31.6% | [7] 55.2%

COc1cc2nnc3c4cccnc4[nH]c3c2cc1OC
inactive: [1] 24.5% | [2] 72.9% | [3] 49.7% | [7] 88% | [8] 32%
active: [4] 9.61% | [5] 2.75% | [6] 5.66%

CC1=CC(=NN=c2cc(C)n([O-])c(C)c2)C=C(C)[N+]1=O
inactive: [1] 43.9% | [2] 75.1% | [3] 85.9% | [4] 101% | [5] 19.3% | [6] 83.1% | [7] 63.2% | [8] 95.3%

CC(C)C[C@@H](NC(=O)[C@@H](Cc1ccccc1)NC(=O)c1cnccn1)B1Oc2ccc(C[C@H](NC(=O)[C@H](Cc3ccc4c(c3)OB([C@@H](CC(C)C)NC(=O)[C@@H](Cc3ccccc3)NC(=O)c3cnccn3)O4)NC(=O)[C@@H](N)CC3CCC4OB([C@@H](CC(C)C)NC(=O)[C@@H](CC5CCCCC5)NC(=O)C5CNCCN5)OC4C3)C(=O)NCCCC[C@@H]3NC(=O)[C@@H](Cc4ccccc4)NC(=O)[C@H](CC(=O)O)NC(=O)CNC(=O)[C@H](CCCNC(=N)N)NC3=O)cc2O1 (stereo partly drawn)
active: [1] -57.8% | [2] -66.8% | [3] -74.7% | [4] -49.5% | [5] -43.9% | [6] -69.2% | [7] -95.7% | [8] -51.5%

COC(=O)c1cccc(NC(=O)c2ccc(-c3cccc(N)c3)o2)c1
inactive: [1] 88.1% | [2] 93.5% | [3] 98.8% | [4] 104% | [5] 92.4% | [6] 108% | [7] 101% | [8] 98%

Cc1ccc(NC(=O)C2CCC(CN3CCN(C)CC3)CC2)cc1Nc1nccc(-c2cccnc2)n1 (stereo not drawn)
inactive: [1] 86.2% | [2] 103% | [3] 93.5% | [4] 98.4% | [5] 83.8% | [6] 101% | [7] 106% | [8] 97.3%

NC(N)=N/N=C(/c1ccccc1)c1ccc(F)cc1
inactive: [1] 51.2% | [2] 14.7% | [4] 28.8% | [5] 12.3%
active: [3] -19.2% | [6] 2.71% | [7] -43.7% | [8] -7.82%

CNC(=O)c1cc(Oc2ccc(NC(=O)Nc3ccc(Cl)c(SC)c3)c(F)c2)ccn1
inactive: [2] 64.7% | [3] 32.6% | [4] 67.5% | [5] 30% | [6] 30.8% | [7] 51.3% | [8] 29.3%
active: [1] -3.32%

CCOC(=O)C(C)(C#N)C1C=CCCC1 (stereo not drawn)
inactive: [1] 84.5% | [2] 111% | [3] 100% | [4] 91.2% | [5] 92.7% | [6] 93.2% | [7] 43.5% | [8] 90.5%

CN(C)c1ccc(N=Nc2ccccn2)c(O)c1
inactive: [1] 31.4% | [2] 37% | [3] 33.1% | [4] 26.5% | [5] 17.3% | [6] 24.7% | [7] 33.6% | [8] 24.5%

Cc1ccc(-c2onc3c(=O)[nH]nc(-c4ccccc4)c23)cc1
inactive: [1] 37.1% | [2] 40.5% | [4] 34.7% | [5] 24% | [6] 25.8% | [7] 60.5% | [8] 29.3%
active: [3] -34.6%

COc1cccc(-c2nc3sccn3c2-c2ccnc(NCCNS(=O)(=O)c3ccccc3)c2)c1
inactive: [3] 22.6% | [4] 40.8% | [5] 27.4% | [6] 18.5% | [7] 53.2% | [8] 22.2%
active: [1] -18.3% | [2] 6.29%

CC1=C(O)C(=O)C(C(C#N)(C#N)C(C#N)C#N)C1 (stereo not drawn)
inactive: [1] 107% | [2] 95% | [3] 96.8% | [4] 102% | [5] 92.1% | [6] 102% | [7] 95.3% | [8] 97.7%

O=C(COc1cccc(/C=C2\CSc3ccccc3C2=O)c1)Nc1nccs1
inactive: [1] 68.9% | [3] 20.8% | [7] 100%
active: [2] -92.9% | [4] -74.1% | [5] -0.12% | [6] -21% | [8] -39.7%
